Screening data: PubChem BioAssay, National Center for Advancing Translational Sciences (NCATS)
Shown are actives, neighbours in structure and some others; about 18% of the full set was active somewhere.
IL1B secr inh = inhibitors of inflammasome signaling (IL-1 beta secretion); THP-1 LPS/ATP IL-1B secretion, AlphaLISA, 16 h; hits give low values; activity change, % at 57.5 µM; 4.7% of 360,000 active; in the data active = activity change below about -50%; inconclusive = mostly about -30% to -49%; note: % is set by controls: 0 for no effect and ±100 for the full control effect
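Secreted IL-1B measured by AlphaLISA bead assay after 16 h compound exposure of THP-1 cells; compounds (final up to 57.5 uM) added 1 h before LPS (250 ng/mL) and ATP (1.25 mM) stimulation; lower signal means less secretion.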
HepG2 tox = HepG2 cytotoxicity, counter-screen for TGF-b inhibitors | HepG2 CAGA-GFP viability, ATP luminescence, 18 h | Potency, µM (series often up to 46.1 µM), for the others: at the highest dose activity change, negative = cytotoxicity, actives largely listed as cytotoxic | 0.76% of 410,000 active | AID 588856; note: potency is the fitted concentration of half-maximal effect
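CellTiter-Glo luminescence gave cytotoxicity after 18 hours at 37 degrees C. The cells were HepG2 CAGA-GFP in 1% FBS DMEM, stimulated with 500 pg/mL TGF-beta after compound addition. %Activity was normalised to no-cell wells (complete cell-killing) and DMSO (no toxicity), and curves were fitted and classified.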
TDP1 inh = inhibitors of human tyrosyl-DNA phosphodiesterase TDP1 | Q9NUW8 | recombinant TDP1, AlphaScreen DNA substrate cleavage | Potency, µM (titrated, usually from 130 µM), for inactives: top-dose activity change, negative = inhibition, most hits filed as inhibitors | 0.28% of 350,000 active | AID 485290; note: potency is the fitted concentration of half-maximal effect; % is set by controls: 0 for no effect and ±100 for the full control effect; nearly all actives have a fitted effect of over 40% in size
Target sequence (Q9NUW8 whole entry, looked up): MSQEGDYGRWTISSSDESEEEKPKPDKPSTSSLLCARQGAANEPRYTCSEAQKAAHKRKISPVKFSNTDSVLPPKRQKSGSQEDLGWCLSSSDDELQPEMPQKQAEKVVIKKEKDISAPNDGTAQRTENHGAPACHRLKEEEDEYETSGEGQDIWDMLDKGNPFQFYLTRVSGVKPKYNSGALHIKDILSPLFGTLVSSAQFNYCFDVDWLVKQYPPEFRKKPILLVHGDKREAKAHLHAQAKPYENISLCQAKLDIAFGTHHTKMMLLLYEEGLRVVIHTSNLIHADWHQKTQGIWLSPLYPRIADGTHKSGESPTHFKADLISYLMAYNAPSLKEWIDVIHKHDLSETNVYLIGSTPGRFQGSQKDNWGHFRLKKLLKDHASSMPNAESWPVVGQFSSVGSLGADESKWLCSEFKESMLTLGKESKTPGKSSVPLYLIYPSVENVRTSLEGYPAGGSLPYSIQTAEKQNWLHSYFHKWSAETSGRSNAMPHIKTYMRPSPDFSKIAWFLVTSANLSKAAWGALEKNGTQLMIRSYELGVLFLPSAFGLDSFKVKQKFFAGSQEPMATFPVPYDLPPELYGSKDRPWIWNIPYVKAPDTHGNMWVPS
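Tdp1 1 nM final; 15 min RT w/ cpd; substrate 15 nM, 5 min; beads 10 ug/ml, 10 min; AlphaScreen read. Neg ctrl: no enzyme.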
DT40 TDP1 CPT = growth inhibition of DT40 Tdp1-/-;hTDP1 cells with camptothecin (screen for TDP1 inhibitors). AID 686979. 12% of 420,000 active. Potency, µM (highest dose often 46.2 µM), inactives show top-dose activity change, negative = growth inhibition, usual class: inhibitors. chicken DT40 Tdp1-/-;hTDP1 cells + 20 nM CPT, ATP luminescence, 48 h; note: potency is the fitted concentration of half-maximal effect; % is set by controls: 0 for no effect and ±100 for the full control effect; nearly all actives have a fitted effect of over 55% in size
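Chicken DT40 Tdp1-/- cells complemented with human TDP1, 400 cells/well, exposed to compounds plus 20 nM camptothecin for at least 48 h at 37 C; viability read as ATP content by CellTiter-Glo luminescence.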
DT40 TDP1 no CPT = qHTS for Inhibitors of human tyrosyl-DNA phosphodiesterase 1 (TDP1): qHTS in cells in absence of CPT; DT40 Tdp1-/- hTDP1 cells, no CPT, ATP luminescence, 48 h; Potency, µM (top dose mostly 46.2 µM), for inactives: at the highest dose activity change, negative = growth inhibition, hits mostly inhibitors; 15% of 420,000 active; note: potency is the fitted concentration of half-maximal effect; % is set by controls: 0 for no effect and ±100 for the full control effect; nearly all actives have a fitted effect of over 55% in size
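Cells were dispensed at 400 per well, compounds added by pin tool, plates incubated ≥48 hr at 37 °C, then CellTiter-Glo added for 30 min at room temperature before luminescence reading. Line: DT40 Tdp1-/- complemented with hTDP1; camptothecin omitted.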
TGFb inhibitor = blocks TGF-b signaling; Potency, µM (series often up to 46.1 µM), for the others: at the top dose activity, negative = inhibition, actives largely listed as inhibitors; 1.2% of 410,000 active; AID 588855; HepG2 CAGA-GFP TGF-b/SMAD3 reporter, GFP fluorescence, 18 h; TGF-beta stimulated, 500 pg/mL final; note: potency is the fitted concentration of half-maximal effect; % is set by controls: 0 for no effect and ±100 for the full control effect; nearly all actives have a fitted effect of over 65% in size
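HEPG2 CAGA-GFP reporter cells (1000/well, DMEM with 1% FBS) received compounds, then recombinant TGF-beta at 500 pg/mL final for 18 hours at 37 degrees C. Per-cell GFP summed per well was normalised to unstimulated and stimulated DMSO controls before curve fitting.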
* hit, by the source's call; ? = inconclusive; / = not tested or not shown; [ ] = another dose, or the depositor's remark. Unless noted, calls come from the whole dose curve; as a rule, active = well fitted curve in the direction sought with a large enough effect; inconclusive = small, poorly fitted or top-dose-only effect, or another doubt; inactive = no such curve, though single readings can be large; an effect the other way counts as inactive or inconclusive.

SMILES	IL1B secr inh	HepG2 tox	TDP1 inh	DT40 TDP1 CPT	DT40 TDP1 no CPT	TGFb inhibitor
O=C(OC(C(=O)NCC1CCCO1)c1ccccn1)c1cccs1 (configuration not stated)	-56*	5%	3%	-2%	-3%	24%
C[C@@H]1CN([C@@H](C)CO)C(=O)c2cc(Br)cnc2O[C@@H]1CN(C)S(C)(=O)=O	-5	2%	/	-9%	-9%	-1%
COc1cccc(C(=O)Cn2c(NCCO)nc3ccccc32)c1	-9	-12%	3%	5%	-5%	-17%
Oc1ccc(C[C@@H]2CNCCN2CCc2cc(C(F)(F)F)cc(C(F)(F)F)c2)cc1	-67*	-93%	-3%	23µM*	?	?
Cc1cc(NC(=O)Nc2ccc(N(C)C)cc2)c2cc(F)cc(F)c2n1	/	/	24%	?	?	/
COc1ccccc1CNC(=O)C(NS(=O)(=O)c1cccs1)C(C)C (configuration not stated)	/	-9%	9%	-22%	?	17%
COc1ccccc1C(=O)Nc1ccc(OCC(=O)N2C(C)CCCC2C)cc1 (configuration not stated)	-8	-16%	0%	-14%	?	-6%
COc1ccc(C(CNC(=O)COc2cc(C)c(Cl)c(C)c2)N2CCCCC2)cc1 (configuration not stated)	?	5%	3%	23µM*	16µM*	-12%
CCOC(=O)c1[nH]c2c(c1Cc1ccccc1)C(=O)CC(c1ccc(Cl)cc1)C2 (configuration not stated)	/	-6%	0%[12.3 µM]	16µM*	23µM*	-15%
CCN1C(=O)/C(=C\C=C2/C=CC=CN2CC)SC1=S	?	-44%	3%	?	29µM*	?
Cc1ccc(-c2cc(C(=O)NCC3CCCO3)c3ccccc3n2)cc1C (configuration not stated)	1	0%	-3%	11%	5%	-7%
CC(C)(C)C(=O)/C(=C\c1ccc([N+](=O)[O-])cc1)n1cncn1	/	/	4%[56.1 µM]	/	/	/
CCC(=O)c1cc(F)ccc1OCC(=O)N1CCN(c2ccc(F)cc2)CC1	5	-5%	-3%	18µM*	21µM*	-28%
COc1ccc(Cl)cc1NC(=O)Cn1c(=O)n(Cc2ccc(F)cc2)c(=O)c2cccnc21	/	-11%	-2%	?	9.2µM*	5%
Cc1cccc(C(=O)NCCCNC(=O)c2cccnc2)c1	14	8%	2%	-11%	-2%	1%
COCCCN1C(=O)C(CC(=O)NCc2cccs2)CC(C(=O)N2CCCCCC2)=C1C (configuration not stated)	/	/	/	21%	5%	/
COc1cc(OC)cc(C(=O)NC(C(=O)N2CCc3ccccc3C2)C(C)C)c1 (configuration not stated)	31	-2%	-10%	21µM*	?	-15%
COc1ccc(C2=NCCn3nc4ccccc4c32)cc1	18	-22%	1%	-16%	-15%	-7%
CCC1CN(C(=O)Nc2cc(C)cc(C)c2)c2ccccc2O1 (configuration not stated)	/	-21%	4%	?	?	-14%
CCOC(=O)C(=CNc1cc(OC)ccc1-n1cccc1)C(=O)OCC	?	-111%	5%	?	21µM*	-29%
COc1ccc(CNc2ncc(-c3ccc(F)cc3)n2C)c2ccccc12	-82*	-43%	/	23µM*	16µM*	?
CCOC(=O)c1cnc(SC2CC(=O)N(c3ccc(OC)c(OC)c3)C2=O)nc1N (configuration not stated)	18	-32%	5%	21µM*	?	-2%
CN1CCN(c2ncc3nc(CCc4ccccc4)c(=O)n(Cc4ccc(F)cc4)c3n2)CC1	/	/	/	?	15µM*	/
COc1ccc(C)cc1NC1=C(Cl)C(=O)N(C2CCCCC2)C1=O	4	-11%	4%	?	12µM*	-23%
CCOC(=O)c1ccccc1NS(=O)(=O)c1ccc(OCC)cc1	8	-2%	?	7.9µM*	13µM*	-9%
SMILES	IL1B secr inh	HepG2 tox	TDP1 inh	DT40 TDP1 CPT	DT40 TDP1 no CPT	TGFb inhibitor
C[N+](C)(C)CC(=O)N/N=C/c1c2ccccc2cc2ccccc12	-9	-1%	0%	2%	-5%	-5%
COc1cccc(-c2cc(C(F)(F)F)n3ncc(C(=O)NCC4CCCO4)c3n2)c1 (configuration not stated)	19	-18%	-4%	?	23µM*	2%
CCS(=O)(=O)c1ccc(S(=O)(=O)CC)s1	33	7%	-2%	5%	-20%	5%
Cc1nc2ccc(NC(=O)c3nn(C(C)C)c(=O)c4ccccc34)cc2s1	-11	16%	5%	?	?	4%
O=C(NCCc1ccccc1Cl)c1ccc2nc3ccccc3c(=O)n2c1	-19	-9%	/	15µM*	?	-2%
Cc1ccccc1C1(CC(=O)N2CCC[C@H]2C(N)=O)CC(=O)N(C2CCCC2)C1=O (some centres not stated)	/	/	/	20%[9.04 µM]	-3%	/
O=C(N/N=C/c1cn(-c2ccccc2)nc1-c1cccnc1)c1ccc(F)cc1	?	-40%	-2%	?	?	-2%
N#Cc1cccc(Nc2c3c(nc4ccccc24)CCC3)c1	-59*	-48%	/	?	?	?
Cc1c(NC(=O)c2ccco2)cccc1-c1nc2cccnc2s1	58	-10%	9%	21µM*	?	-4%
O=C(Nc1cccc(Cl)c1Cl)c1cc2nc(-c3ccc(Cl)cc3)cc(C(F)(F)F)n2n1	/	1%	3%	-22%	-1%	-2%
O=C(Nc1nc(-c2ccccc2)cs1)C1CCCCN1S(=O)(=O)c1ccc(Cl)cc1 (configuration not stated)	33	-4%	4%	?	?	?
CN(C)c1ccc(C(CNC(=O)Cc2cccc3ccccc23)N(C)C)cc1 (configuration not stated)	-27	-22%	7%	-45%	?	2%
N#Cc1cnn(-c2ccc([N+](=O)[O-])cc2[N+](=O)[O-])c1N	34	-58%	/	13µM*	18µM*	-29%
